PubChem BioAssay (Tox21)
Inconclusive results are not listed. Activity calls are given as the source filed them. Unless noted, calls follow the shape of the dose curve; as a rule, active = well fitted curve in the direction sought with a large enough effect in the repeat runs; inconclusive = weak or mixed curves; inactive = no such curve, though single readings can be large; an effect the other way counts as inactive or inconclusive.

Key:
[1] = qHTS assay to identify small molecule agonists of the peroxisome proliferator-activated receptor delta (PPARd) signaling pathway - cell viability counter screen (AID 743211); also: nearly all actives have a fitted effect of over 55% in size
Method in brief: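 Tox21 library compounds, delivered in DMSO, were incubated 17 h with PPARd-bla HEK293H cells; cytotoxicity was taken from CellTiter-Glo luminescence read 30 min after reagent addition.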

[2] = molecular target: Peroxisome proliferator-activated receptor delta (Homo sapiens) (UniProt Q03181); assay: qHTS assay to identify small molecule agonists of the peroxisome proliferator-activated receptor delta (PPARd) signaling pathway (AID 743212; calls by dose curve)
Sequence of Peroxisome proliferator-activated receptor delta (Homo sapiens) (Q03181 whole entry, looked up): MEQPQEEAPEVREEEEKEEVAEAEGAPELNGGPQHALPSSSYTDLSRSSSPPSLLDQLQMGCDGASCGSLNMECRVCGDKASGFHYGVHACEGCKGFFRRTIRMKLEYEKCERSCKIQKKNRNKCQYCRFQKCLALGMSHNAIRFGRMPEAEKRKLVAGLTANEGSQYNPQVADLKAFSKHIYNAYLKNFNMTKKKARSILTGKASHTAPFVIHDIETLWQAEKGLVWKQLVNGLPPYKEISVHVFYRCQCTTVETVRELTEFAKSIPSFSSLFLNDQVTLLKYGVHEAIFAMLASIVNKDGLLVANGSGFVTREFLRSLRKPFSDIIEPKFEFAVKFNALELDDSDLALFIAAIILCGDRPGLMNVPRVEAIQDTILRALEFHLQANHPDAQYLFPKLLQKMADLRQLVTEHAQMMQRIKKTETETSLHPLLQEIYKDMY
Method in brief: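 Tox21 library screened in GeneBLAzer PPARd UAS-bla HEK293H cells. After compound treatment at 37 C, a FRET-based beta-lactamase substrate was applied for 2 h and fluorescence recorded.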

[3] = qHTS assay to identify small molecule antagonists of the peroxisome proliferator-activated receptor delta (PPARd) signaling pathway - cell viability counter screen (AID 743213); also: nearly all actives have a fitted effect of over 50% in size
Method in brief: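 Cytotoxicity counter screen: CellTiter-Glo luminescence read 30 min after addition, in the same wells as the reporter assay. There, PPARd UAS-bla HEK293H cells (3000/well) were treated 17 h at 37 C with compound and 300 nM L165041.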

[4] = molecular target: Peroxisome proliferator-activated receptor delta (Homo sapiens) (UniProt Q03181); assay: qHTS assay to identify small molecule antagonists of the peroxisome proliferator-activated receptor delta (PPARd) signaling pathway (AID 743215; active = well fitted inhibition curve with a large enough effect in the signal ratio in the repeat runs, not every such curve was filed as active; the % refers to the signal ratio;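 also: cells stimulated with agonist L165041 at 300 nM final during compound exposure; series mostly up to about 62 µM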)
Method in brief: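 HEK293H GeneBLAzer PPARd UAS-bla reporter cells; cpd + L165041 300 nM final, 17 h 37 C; LiveBLAzer B/G FRET substrate 2 h RT; fluorescence intensity read-out. Antagonist mode.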

[5] = qHTS assay to identify small molecule agonists of the farnesoid-X-receptor (FXR) signaling pathway - cell viability counter screen (AID 743218); also: nearly all actives have a fitted effect of over 45% in size
Method in brief: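 Luminescence from CellTiter-Glo, read after 30 min at RT, reports viability of GeneBLAzer FXR-UAS-bla HEK 293T cells treated 16 h with compounds in the wells used for the beta-lactamase reporter.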

[6] = qHTS assay to identify small molecule antagonists of the farnesoid-X-receptor (FXR) signaling pathway - cell viability counter screen (AID 743221; active = well fitted cell-killing curve with a large enough effect in the repeat runs, not every such curve was filed as active; also: nearly all actives have a fitted effect of over 50% in size)
Method in brief: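 Cytotoxicity is taken from ATP luminescence (CellTiter-Glo, 30 min, room temperature) in FXR-bla HEK 293T cells previously incubated 16 h at 37 C with compound and chenodeoxycholic acid at 50 uM final.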

[7] = molecular target: Vitamin D3 receptor (Homo sapiens) (UniProt P11473); assay: qHTS assay to identify small molecule agonists of the vitamin D receptor (VDR) signaling pathway (AID 743222; calls by dose curve)
Sequence of Vitamin D3 receptor (Homo sapiens) (P11473 whole entry, looked up): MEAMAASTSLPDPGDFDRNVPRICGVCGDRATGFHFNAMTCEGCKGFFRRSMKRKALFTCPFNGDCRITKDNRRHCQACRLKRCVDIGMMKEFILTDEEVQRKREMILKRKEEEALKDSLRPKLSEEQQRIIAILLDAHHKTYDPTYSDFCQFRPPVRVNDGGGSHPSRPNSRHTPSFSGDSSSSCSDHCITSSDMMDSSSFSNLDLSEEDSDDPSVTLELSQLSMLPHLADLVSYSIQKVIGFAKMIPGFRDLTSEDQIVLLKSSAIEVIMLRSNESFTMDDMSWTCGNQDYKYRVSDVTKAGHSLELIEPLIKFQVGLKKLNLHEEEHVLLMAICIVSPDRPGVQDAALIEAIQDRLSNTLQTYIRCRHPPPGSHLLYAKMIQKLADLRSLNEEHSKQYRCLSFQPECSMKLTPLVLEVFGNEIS
Method in brief: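 Beta-lactamase reporter readout (LiveBLAzer B/G FRET, 2 h RT) in VDR-bla cells after 16 h compound treatment at 37C, 5% CO2; cells pre-incubated 4 h before pin transfer of DMSO solutions.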

[8] = molecular target: Vitamin D3 receptor (Homo sapiens) (UniProt P11473); assay: qHTS assay to identify small molecule antagonists of the vitamin D receptor (VDR) signaling pathway (AID 743223; active = well fitted inhibition curve with a large enough effect in the signal ratio in the repeat runs, not every such curve was filed as active; the % refers to the signal ratio)
Method in brief: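 Quantitative HTS in VDR-bla reporter cells stimulated with 1alpha,25-dihydroxyvitamin D3, 3 nM final. Compound exposure 16 h, 37C, 5% CO2. Read-out: beta-lactamase FRET substrate fluorescence, 2 h RT.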

[9] = molecular target: Bile acid receptor (Homo sapiens) (UniProt Q96RI1); assay: qHTS assay to identify small molecule antagonists of the farnesoid-X-receptor (FXR) signaling pathway (AID 743217; active = well fitted inhibition curve with a large enough effect in the signal ratio in the repeat runs, not every such curve was filed as active; the % refers to the signal ratio)
Sequence of Bile acid receptor (Homo sapiens) (Q96RI1 whole entry, looked up): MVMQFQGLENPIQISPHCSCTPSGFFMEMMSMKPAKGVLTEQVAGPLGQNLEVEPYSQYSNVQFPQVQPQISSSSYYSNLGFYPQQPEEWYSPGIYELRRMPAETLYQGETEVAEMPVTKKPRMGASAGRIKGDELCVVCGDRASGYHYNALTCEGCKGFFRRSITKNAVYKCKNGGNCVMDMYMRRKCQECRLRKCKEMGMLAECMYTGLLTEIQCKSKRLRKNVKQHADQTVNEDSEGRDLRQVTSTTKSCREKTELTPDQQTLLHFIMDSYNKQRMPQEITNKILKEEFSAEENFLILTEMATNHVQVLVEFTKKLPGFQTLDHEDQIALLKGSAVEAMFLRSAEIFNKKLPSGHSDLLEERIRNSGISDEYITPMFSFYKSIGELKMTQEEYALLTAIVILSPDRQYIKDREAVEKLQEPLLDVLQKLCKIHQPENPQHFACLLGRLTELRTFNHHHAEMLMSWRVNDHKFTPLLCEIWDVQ
Method in brief: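 Read-out: beta-lactamase FRET fluorescence (LiveBLAzer B/G substrate, 2 h, room temperature) in GeneBLAzer FXR-UAS-bla HEK 293T cells. Compounds were co-dosed with 50 uM chenodeoxycholic acid (final) and incubated 16 h at 37 °C.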

[10] = molecular target: Bile acid receptor (Homo sapiens) (UniProt Q96RI1); assay: qHTS assay to identify small molecule agonists of the farnesoid-X-receptor (FXR) signaling pathway (AID 743220; active = well fitted activation curve with a large enough effect in the signal ratio in the repeat runs, not every such curve was filed as active; the % refers to the signal ratio)
Method in brief: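 FXR-UAS-bla HEK 293T cells carrying a UAS-driven beta-lactamase reporter were plated for 5 h at 37C/5% CO2, then exposed to DMSO-dissolved Tox21 10K compounds for 16 h at 37C. A LiveBLAzer B/G FRET substrate was loaded for 2 h at room temperature before fluorescence reading.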

Measured: Potency

COCCOC(=O)c1ccccc1C(=O)OCCOC
not listed: [9] | [10]
inactive: all other assays above

CCCCCCCCCCN
inactive: [1] | [2] | [3] | [4] | [5] | [6]

CN(C)c1ccc(O)c2c1C[C@H]1C[C@H]3[C@H](N(C)C)C(=O)C(C(N)=O)=C(O)[C@@]3(O)C(=O)C1=C2O
not listed: [9] | [10]
inactive: all other assays above

CCNc1ccccc1
not listed: [2] | [10]
inactive: all other assays above

CCOC(=O)n1ccn(C)c1=S
not listed: [7] | [8] | [10]
inactive: all other assays above

CC(CCl)OP(=O)(OC(C)CCl)OC(C)CCl (centres undefined)
inactive: all assays above

CCO[Si](CCCN)(OCC)OCC
not listed: [10]
inactive: all other assays above

N#Cc1ccccc1
not listed: [2] | [10]
inactive: all other assays above

C[C@]12CCC(=O)C=C1CC[C@@H]1[C@@H]2[C@@H](O)C[C@@]2(C)[C@H]1CC[C@]2(O)C(=O)CO
not listed: [9] | [10]
inactive: all other assays above

O=C1c2ccccc2CCc2ccccc21
inactive: [1] | [3] | [4] | [9] | [5] | [6]

CC(=O)c1ccc(O)cc1
not listed: [2]
inactive: all other assays above

CCCCCCC=O
not listed: [9] | [10]
inactive: all other assays above

COc1ccc(N)c(C)c1
not listed: [2] | [10]
inactive: all other assays above

C=C(C)C(=O)OCC(C)C
not listed: [2]
inactive: all other assays above

NC(=S)NNC(N)=S
not listed: [5] | [7] | [8]
inactive: all other assays above

CC(C)(C)c1cc(Cc2cc(C(C)(C)C)c(O)c(C(C)(C)C)c2)cc(C(C)(C)C)c1O
not listed: [10]
inactive: all other assays above

O=C(O)c1ccc(C(=O)O)c(C(=O)O)c1
inactive: [1] | [2] | [3] | [4] | [5] | [6]

CC(C)OP(=O)(CP(=O)(OC(C)C)OC(C)C)OC(C)C
not listed: [10]
inactive: all other assays above

C[Si]1(C)O[Si](C)(C)O[Si](C)(C)O[Si](C)(C)O1
not listed: [2] | [10]
inactive: all other assays above

OCc1cccc(Oc2ccccc2)c1
not listed: [10]
inactive: all other assays above

CC(C)CCCCCCCOC(=O)CCCCC(=O)OCCCCCCCC(C)C
not listed: [10]
inactive: all other assays above

O=[N+]([O-])c1ccc2nc[nH]c2c1
inactive: [1] | [3] | [4] | [9] | [5] | [6]

COc1ccc([N+](=O)[O-])cc1N
not listed: [2]
inactive: all other assays above

CCCCOC(=O)c1ccc(N)cc1
not listed: [9] | [10]
inactive: all other assays above

CC(C)CC(C)O (centres undefined)
not listed: [10]
inactive: all other assays above

OC1C(O)C(O)C(O)C(O)C1O (centres undefined)
inactive: all assays above

CC1(C)CC(N)CC(C)(CN)C1 (centres undefined)
inactive: [1] | [2] | [3] | [4] | [5] | [6]

CC(=O)OCc1ccccc1
not listed: [9] | [10]
inactive: all other assays above

C=CCc1ccc(OC)c(OC)c1
not listed: [4] | [8] | [10]
inactive: all other assays above

COc1ccc(CCC(C)=O)cc1
not listed: [10]
inactive: all other assays above

CN(C)CCOC(=O)COc1ccc(Cl)cc1
not listed: [9] | [10]
inactive: all other assays above

CCCOC(=O)c1ccccc1
not listed: [9] | [10]
inactive: all other assays above

CC1(C)S[C@@H]2[C@H](NC(=O)COc3ccccc3)C(=O)N2[C@H]1C(=O)O
not listed: [8] | [9] | [10]
inactive: all other assays above

CC(C)CC(=O)CC(C)CC(C)C (centres undefined)
not listed: [7] | [8] | [10]
inactive: all other assays above

C=C(C)CNCC
not listed: [9] | [10]
inactive: all other assays above

CC(=O)OC1CC(C)OC(C)O1 (centres undefined)
inactive: [1] | [3] | [4] | [9] | [5] | [6]

O=C(O)c1ccccc1C(=O)O
inactive: [1] | [2] | [3] | [4] | [5] | [6]

O=C(O)c1cc2ccccc2cc1O
not listed: [2] | [9] | [10]
inactive: all other assays above

CC(=O)CCC=C(C)C
not listed: [2] | [9] | [10]
inactive: all other assays above

CCOCC(=O)O
not listed: [2] | [9] | [10]
inactive: all other assays above

Nc1ccc(Cl)c(N)c1
not listed: [2] | [5] | [10]
inactive: all other assays above

COC(=O)CCCC(=O)OC
not listed: [2] | [10]
inactive: all other assays above

CC(C)=CCl
not listed: [2] | [4] | [10]
inactive: all other assays above

Cc1ccc([N+](=O)[O-])cc1S(=O)(=O)O
not listed: [2] | [9] | [10]
inactive: all other assays above

C=CCCCCCCCCC(=O)O
inactive: [1] | [3] | [5] | [6] | [7] | [8]

CCCCCCCC=O
inactive: [1] | [3] | [5] | [6] | [7] | [8]

CNC(=S)N(C)C
inactive: [1] | [3] | [5] | [6] | [7] | [8]

O=C(OCC1CCC2OC2C1)C1CCC2OC2C1 (centres undefined)
inactive: [1] | [3] | [4] | [5] | [6] | [7]

CN1C(=O)CC[C@H]1c1cccnc1
inactive: [1] | [3] | [5] | [6]

CCOCCOCCOCCO
not listed: [2] | [4] | [10]
inactive: all other assays above

CCCCCCCO
inactive: [1] | [3] | [5] | [6] | [7] | [8]

Cc1ccc(C(C)C)c(O)c1
not listed: [2] | [9] | [10]
inactive: all other assays above
